PubChem BioAssay
Activity calls are given as the source filed them. Unless noted, how the calls were made is not given here.

Columns and labels:
[1] = circadian clock period modulators, cell-based, LOPAC library, luminescence reporter (AID 2774); conditions: circadian reporter cells, at 7 µM, actives lie on both sides;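 further: values are relative to mean of DMSO wells on each plate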
[2] = system: Hepatitis C virus NS3 helicase; assay: HCV NS3 helicase inhibitors, primary screen, biochemical, fluorescence polarization, LOPAC1280 library (AID 687035; in the data active means inhibition above about 37%); conditions: Purified HCV NS3 helicase, Cy5-dT15 ssDNA binding fluorescence polarization; stronger effect = higher value; concentration not given here
[3] = Cy5 fluorescence quenching or enhancement artefacts, artefact control for HCV NS3 helicase inhibitor project, biochemical, LOPAC1280 (AID 687037); conditions: Cy5-DNA-NS3h complex fluorescence interference counterscreen
[4] = sensitizers of A549 cells to miR-34 induction, primary screen, imaging, A549 dox-inducible miR-34, nuclei and caspase counts (AID 1347080;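 active means compounds whose cell count with miR-34 switched on is under 0.7 times the count with it off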); conditions: A549 miR-34 inducible, Hoechst nuclei count, 48 h
[5] = phospholipid biosynthesis inhibitors in animal cells, primary screen, cell-based, LOPAC library, screen 4 (AID 1347384); conditions: phospholipid biosynthesis inhibition screen, at 10 µM
[6] = viability rescue of complex I mutant cybrids, primary screen, cell-based, galactose medium, ATP luminescence (AID 1645843;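 active means z-score of at least 1.8 in each of two replicates, scored against plate mean and spread of sample wells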;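 further: positive z means more ATP and so rescue of galactose-driven cybrid death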); conditions: complex I mutant cybrid cells, 72 h, stronger effect = higher value
[7] = stronger effect = lower value, cell number ratio, induced over uninduced
[8] = measured here: relative caspase fold change +Dox/-Dox
[9] = measured here: total cells with miR-34 induction, stronger effect = lower value
[10] = measured here: total cells without miR-34 induction

SMILES	period change [1]	inhibition [2]	fluorescence ratio (interference) [3]	fold change [4, 7]	fold change [4, 8]	cell count [4, 9]	cell count [4, 10]	outcome [5]	z-score [6]
COc1cccc2c1[C@@H]1CN(CCCCn3c(=O)[nH]c4c(sc5ncc(-c6ccccc6)nc54)c3=O)C[C@@H]1CO2	-0.035 h (inactive)	-5% (inactive)	0.9 (inactive)	1.07 (inactive)	1.42	6250	5860	inactive	-1.02 (inactive)
CC1C(=O)N(C)C(=O)c2nc[nH]c21 (centres undefined)	0.13 h (inactive)	-3% (inactive)	0.9 (inactive)	0.928 (inactive)	1.21	9940	10700	inactive	0.22 (inactive)
NC/C=C\C(=O)O	0.03 h (inactive)	-3% (inactive)	1 (inactive)	1.03 (inactive)	1.8	9360	9050	inactive	-1.38 (inactive)
C=CCN1CCc2c(cc(O)c(O)c2Cl)C(c2ccccc2)C1 (centres undefined)	0.25 h (inactive)	-4% (inactive)	1 (inactive)	1.02 (inactive)	1.32	7830	7660	inactive	-0.925 (inactive)
COc1cccc(OC)c1OCCNCC1CSc2ccccc2O1 (centres undefined)	0.065 h (inactive)	0% (inactive)	1 (inactive)	1.03 (inactive)	1.19	7530	7340	inactive	-1.31 (inactive)
O=C(O)[C@H]1NCCC[C@H]1C(=O)O	0.06 h (inactive)	-2% (inactive)	1 (inactive)	1.06 (inactive)	2.09	10400	9820	inactive	0.52 (inactive)
N[C@H](C(=O)O)[C@H]1C[C@@H]1C(=O)O	0.045 h (inactive)	2% (inactive)	1 (inactive)	0.968 (inactive)	1.24	9910	10200	inactive	0.225 (inactive)
N[C@@H](CCCC(=O)O)C(=O)O	0.11 h (inactive)	-1% (inactive)	0.9 (inactive)	1.05 (inactive)	0.58	10400	9930	inactive	0.595 (inactive)
NCCS(=O)O	0.035 h (inactive)	-3% (inactive)	1 (inactive)	1 (inactive)	0.978	10600	10500	inactive	0.415 (inactive)
OC[C@H]1O[C@@H](n2cnc3cncnc32)[C@H](O)[C@@H]1O	0.1 h (inactive)	-4% (inactive)	1 (inactive)	1.03 (inactive)	1.29	10800	10600	inactive	-0.28 (inactive)
C=CC[C@H](N)C(=O)O	-0.185 h (inactive)	-3% (inactive)	1 (inactive)	0.944 (inactive)	0.719	9830	10400	inactive	0.62 (inactive)
NC(=O)C(=O)O	0.025 h (inactive)	-7% (inactive)	0.9 (inactive)	1.05 (inactive)	1.23	10900	10300	inactive	0.585 (inactive)
CC(O)C(O)[C@H]1CNc2nc(N)[nH]c(=O)c2N1 (some centres undefined)	-0.26 h (inactive)	-4% (inactive)	1 (inactive)	0.979 (inactive)	1.26	10500	10800	inactive	0.515 (inactive)
CNCC[C@H](Oc1ccc(C(F)(F)F)cc1)c1ccccc1	0.185 h (inactive)	-2% (inactive)	1 (inactive)	1.08 (inactive)	0.944	7270	6730	inactive	-0.925 (inactive)
Nc1c(S(=O)(=O)O)cc(Nc2ccc(Nc3nc(Cl)nc(Nc4ccc(S(=O)(=O)O)cc4)n3)c(S(=O)(=O)O)c2)c2c1C(=O)c1ccccc1C2=O	0.105 h (inactive)	86% (active)	0.7 (active)	1.07 (inactive)	0.889	9580	8990	inactive	4.81 (active)
CC(=O)C(C)=O	-0.125 h (inactive)	-3% (inactive)	1 (inactive)	1.06 (inactive)	0.938	10100	9490	inactive	0.23 (inactive)
CCCn1c(=O)c2c(ncn2C)n(CCC)c1=O	-0.02 h (inactive)	-3% (inactive)	1.1 (inactive)	1 (inactive)	1.17	10000	9990	inactive	0.46 (inactive)
CSc1nc(N)c2ncn([C@@H]3O[C@H](COP(=O)(O)OP(=O)(O)O)[C@H](O)C3O)c2n1 (some centres undefined)	-0.26 h (inactive)	33% (inactive)	0.9 (inactive)	1.03 (inactive)	1.82	11000	10800	inactive	0.32 (inactive)

SMILES	period change [1]	inhibition [2]	fluorescence ratio (interference) [3]	fold change [4, 7]	fold change [4, 8]	cell count [4, 9]	cell count [4, 10]	outcome [5]	z-score [6]
Cn1cc(C(F)(F)F)nc1-c1ccc(OCC(O)CNCCOc2ccc(O)c(C(N)=O)c2)cc1 (centres undefined)	-0.065 h (inactive)	0% (inactive)	1 (inactive)	0.893 (inactive)	1.45	9830	11000	inactive	-0.695 (inactive)
CCN(c1nc(N)c(C(=O)N=C(N)N)nc1Cl)C(C)C	-0.06 h (inactive)	-2% (inactive)	1 (inactive)	1.19 (inactive)	1.19	5200	4360	inactive	-1.38 (inactive)
O=c1cc(-c2ccccc2)[nH]c2nc(Cl)ccc12	-0.07 h (inactive)	-3% (inactive)	1 (inactive)	0.977 (inactive)	1.95	3650	3740	inactive	-0.5 (inactive)
OC[C@H]1O[C@@H](n2cnc3c(NC4CCCC4)ncnc32)C(O)[C@H]1O (some centres undefined)	-0.095 h (inactive)	-5% (inactive)	1 (inactive)	0.956 (inactive)	1.31	9220	9650	inactive	1.05 (inactive)
CC1=C(C(=O)O)N2C(=O)[C@@H](NC(=O)C(N)C3=CCC=CC3)[C@H]2SC1 (some centres undefined)	-0.045 h (inactive)	0% (inactive)	1 (inactive)	1.02 (inactive)	1.79	10500	10300	inactive	-0.29 (inactive)
N[C@@H](Cc1ccc(O)c(I)c1)C(=O)O	0.02 h (inactive)	-4% (inactive)	0.9 (inactive)	1.11 (inactive)	0.663	11600	10400	inactive	0.59 (inactive)
Nc1nc2c(nc(Br)n2C2OC3COP(=O)(O)O[C@@H]3C2O)c(=O)[nH]1 (some centres undefined)	-0.01 h (inactive)	-2% (inactive)	1 (inactive)	1.05 (inactive)	1.74	10000	9530	inactive	0.555 (inactive)
CCCCCCCCCC[Si](C)(C)CCC(=O)NC(Cc1ccc(C)cc1)c1ccccc1 (centres undefined)	0.12 h (inactive)	-1% (inactive)	1 (inactive)	1.02 (inactive)	2.15	10100	9990	inactive	-0.33 (inactive)
CCCCCCC/C=C\CCCCCCCCC(=O)O	0.02 h (inactive)	-4% (inactive)	0.9 (inactive)	1.08 (inactive)	0.494	10900	10100	inactive	0.87 (inactive)
Cc1nc(N=Nc2ccc(C(=O)O)cc2)c(COP(=O)(O)O)c(C=O)c1O	-0.16 h (inactive)	43% (active)	1 (inactive)	1.04 (inactive)	0.656	10100	9680	inactive	0.49 (inactive)
CCN1C(=O)C=CC1=O	0.135 h (inactive)	-3% (inactive)	1 (inactive)	0.985 (inactive)	1.06	9620	9760	inactive	-0.99 (inactive)
CC(N)(Cc1ccc(O)cc1)C(=O)O (centres undefined)	-0.14 h (inactive)	-1% (inactive)	0.9 (inactive)	1 (inactive)	0.646	9440	9440	inactive	1.32 (inactive)
CC(=O)[C@H]1CCC2C3CC=C4C[C@@H](OS(=O)(=O)O)CC[C@]4(C)C3CC[C@@]21C (some centres undefined)	0.02 h (inactive)	1% (inactive)	1 (inactive)	0.987 (inactive)	1.53	10100	10300	inactive	2.2 (active)
N[C@@H](Cc1ccc(F)cc1)C(=O)O	-0.05 h (inactive)	-1% (inactive)	1 (inactive)	1.04 (inactive)	0.805	9710	9330	inactive	0.26 (inactive)
COc1ccccc1N1CCN(CCCNc2c(C)c(=O)n(C)c(=O)n2C)CC1	-0.1 h (inactive)	-5% (inactive)	1 (inactive)	0.886 (inactive)	2.76	8920	10100	inactive	0.025 (inactive)
CN1CCc2cc(NC(=O)Nc3cccnc3)ccc21	0.02 h (inactive)	-2% (inactive)	1 (inactive)	1.02 (inactive)	2.86	10800	10700	inactive	1.34 (inactive)
NC(Cc1cccc(-c2ccccc2CP(=O)(O)O)c1)C(=O)O (centres undefined)	-0.07 h (inactive)	-5% (inactive)	1 (inactive)	0.998 (inactive)	1.77	10900	11000	inactive	0.42 (inactive)
O=c1cc(O)cc(/C=C/c2ccc(O)c(O)c2)o1	-0.02 h (inactive)	-1% (inactive)	1 (inactive)	1.09 (inactive)	1.07	9040	8270	inactive	-0.475 (inactive)
